# GDH-TPI counter-1: counter-screen for M. tuberculosis FBA inhibitors: GDH-TPI coupled enzymes; AID 588335; inhibition, % at 4.8 µM; GDH-TPI coupled enzyme counterscreen, NADH absorbance; 360,000 compounds, 1.2% hits; in the data active means inhibition above about 30%;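 further: 0% = DMSO wells and 100% = wells lacking the enzyme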
# RecA splice inh: inhibitors of M. tuberculosis RecA intein splicing; P9WHJ3; cell-free RecA intein splicing, fluorescence; inhibition, % (concentration not given with the values); 290,000 compounds, 0.75% hits; AID 2221; in the data active means inhibition above about 30%;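 further: 0% = vehicle wells and 100% = reference inhibitor control wells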
# Mtb UGM inh: Mtb UDP-galactopyranose mutase inhibition | P9WIQ1 | purified UGM, fluorescence polarization probe displacement | inhibition, % at 10 µM | 320,000 compounds, 0.06% hits | AID 504406; in the data active means inhibition above about 10%, passing the limit was not always enough
# Target sequence (P9WIQ1 whole entry, looked up): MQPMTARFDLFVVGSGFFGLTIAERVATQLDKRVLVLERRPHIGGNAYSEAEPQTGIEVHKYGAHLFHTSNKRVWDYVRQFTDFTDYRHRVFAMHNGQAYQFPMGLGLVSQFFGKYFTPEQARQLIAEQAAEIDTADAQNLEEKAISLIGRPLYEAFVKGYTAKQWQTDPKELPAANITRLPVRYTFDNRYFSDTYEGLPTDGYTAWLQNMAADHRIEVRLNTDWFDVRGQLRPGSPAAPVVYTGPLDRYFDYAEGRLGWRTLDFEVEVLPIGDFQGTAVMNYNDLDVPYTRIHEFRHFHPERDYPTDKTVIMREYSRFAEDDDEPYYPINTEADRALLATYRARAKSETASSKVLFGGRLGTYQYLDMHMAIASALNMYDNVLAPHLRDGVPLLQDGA
# Rv3671c inh: inhibitors of M. tuberculosis serine protease Rv3671c; AID 2606; 320,000 compounds, 0.048% hits; inhibition, % at 5.96 µM; in the data active means inhibition above about 38%;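 further: extracellular domain of Rv3671c used as enzyme; 0% = enzyme with DMSO and 100% = no enzyme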
# Mtb bLac sens: beta-lactam sensitization of Mtb H37Rv. inhibition, % at 25 µM. AID 434955. M. tuberculosis H37Rv growth with meropenem, percent inhibition. 330,000 compounds, 0.27% hits; call rule not given here;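 further: growth measured after seven days incubation then overnight dye step; 0% = bacteria only wells and 100% = bacteria with antibiotic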
# Mtb FBA inh: Mtb fructose-bisphosphate aldolase inhibition; P9WQA3; purified M. tuberculosis FBA, fluorescence read-out; inhibition, % at 1 µM; 360,000 compounds, 2.3% hits;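 further: 0% = vehicle and 100% = reference inhibitor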
# Mtb FBA confirm: Mtb FBA inhibition, confirmed | shares compounds with Mtb FBA inh | purified M. tuberculosis FBA, fluorescence read-out | inhibition, % at 1 µM | 5,600 compounds, 78% hits | AID 651616;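 further: 0% = vehicle wells and 100% = reference inhibitor wells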
# GDH-TPI counter-2: GDH-TPI inhibition counter-screen for FBA inhibitors. inhibition, % at 1 µM. GDH-TPI coupled enzyme counterscreen, fluorescence. 5,600 compounds, 81% hits. AID 652141. shares compounds with Mtb FBA inh; in the data active means inhibition above about 10%
# GDH-TPI dose: GDH-TPI dose response counter-screen for Mtb FBA. shares compounds with Mtb FBA inh. GDH-TPI coupled enzyme assay, fluorescence, artifact counterscreen. IC50, µM. 170 compounds, 79% hits. AID 652145; call rule not given here
# An asterisk follows results filed as active; i = inactive; nt = not tested or not shown; + = active, no number. Sampled rows, rich in hits. Any-hit rate of the full collection: about 4%. Unless noted, no stated cut-off is given here; in the data, active means inhibition above about 27%; inactive means the rest.
SMILES,GDH-TPI counter-1,RecA splice inh,Mtb UGM inh,Rv3671c inh,Mtb bLac sens,Mtb FBA inh,Mtb FBA confirm,GDH-TPI counter-2,others
CC1=NN(c2ccccc2)C(=O)C1c1ccccc1 (stereo not given),4.9,-4.9,-2.5,-0.9,7.9,0.3,nt,nt,
COCCn1c(=N)c(S(=O)(=O)c2ccc(F)cc2)cc2c(=O)n3ccccc3nc21,9.5,-327.7,0.2,-6.8,0.7,34.2*,51.6*,40.8*,
CCc1nc(SCc2ccccc2C)n[nH]1,12.2,-1.6,-2.3,nt,-9.5,3.9,nt,nt,
CCC(=O)N(CCc1ccccc1)Cc1cc2cc3c(cc2[nH]c1=O)OCO3,14.3,-0.6,-2.3,-5.3,-10.5,39.9*,36.3*,26.4*,
COc1ccc(/C=N/NC(=O)c2ccc(Cl)c(S(N)(=O)=O)c2)cc1OCC(N)=O,30.1,-3.0,0.8,-2.2,16.0,2.1,nt,nt,
Cc1ccccc1CNC(=O)c1ccccc1NS(C)(=O)=O,14.2,0.8,5.4,-9.6,-5.7,59.3*,60.0*,51.3*,
Cc1ccc(CCNC(=O)Cn2ccc3cc(S(=O)(=O)N4CCCC4)ccc32)cc1,-7.9,-4.2,2.3,-4.4,6.7,83.9*,44.5*,27.1*,
Cc1nc2ccc(NS(=O)(=O)c3ccc(F)c(F)c3)cc2s1,14.3,nt,0.4,2.4,-2.2,4.2,nt,nt,
COc1ccc(-n2cc(CN[C@H]3CCCCNC3=O)c(-c3cccc(F)c3)n2)cc1,6.2,-1.7,-3.7,2.3,21.3,56.6*,-4.1,-1.1,
Cc1cc2ncn(C(=O)c3ccc(F)cc3)c2cc1C,7.3,28.6,0.3,0.7,5.1,2.7,nt,nt,
O=c1c2ccccc2nc(/C=C/c2ccc3c(c2)OCO3)n1CCCO,12.6,nt,nt,nt,nt,-1.7,nt,nt,
CCC1CN(C(=O)NCc2ccc(C)cc2)c2cc(Cl)ccc2O1 (stereo not given),8.3,-0.1,3.7,nt,3.5,-1.6,nt,nt,
COc1cc(-c2ccc3cc(OC)c(OC)c(OC)c3c2)cc(OC)c1OC,0.9,nt,nt,nt,nt,45.0*,7.8,6.2,
O=c1nc2cccc3c2=c(/c1=C(\O)c1ccccc1)c1ccccc1c3=O,17.0,-2.8,0.0,5.2,5.5,29.2*,-3.8,-6.0,
O=C(CNC(=O)c1ccccc1)Oc1cccc(Cl)c1,-1.5,10.2,-3.2,-2.9,-1.9,-1.2,nt,nt,
COCCCn1c(C(=O)NCCN2CCOCC2)cc2c(=O)n3cccc(C)c3nc21,7.4,-57.9,1.8,3.6,8.3,77.8*,+,160.7*,
CCOC(=O)C1CCCN(C2=C(NS(=O)(=O)c3ccc(Br)cc3)C(=O)c3ccccc3C2=O)C1 (stereo not given),9.6,24.8,2.3,-55.2,10.0,-2.5,nt,nt,
Cc1ccc(S(=O)(=O)N2CCN(C(=O)c3c(-c4ccccc4)noc3C)CC2)c(C)c1,-3.7,-0.4,0.2,-5.2,4.6,3.4,nt,nt,
Cn1c(N)nc2ccccc2c1=O,-0.7,6.5,-0.2,-4.3,-13.5,28.1*,34.1*,22.3*,
CN(C)c1ccc(C#Cc2ccc3cc(CCO)oc(=O)c3c2)cc1,4.4,nt,1.4,-14.6,54.0,12.5,nt,nt,
CC1(C(=O)Nc2ccccc2)Cc2c(-c3ccc4c(c3)OCO4)ccnc2O1 (stereo not given),3.6,nt,nt,nt,nt,47.5*,24.5,9.9,GDH-TPI dose=4.48*
CN(C(=O)c1cccs1)c1ccccc1C(=O)O,8.4,-2.2,-0.9,-1.4,-12.9,27.0*,3.8,3.4,
Cc1cc(=O)oc2cc(OCC(=O)NCC3CCC(C(=O)O)CC3)ccc12 (stereo not given),-2.9,0.9,-0.5,1.5,-5.4,15.0,nt,nt,
COc1ccc(-c2ccc(-c3nnc(Cc4ccc(OC)c(OC)c4)o3)cc2)cc1,14.7,nt,3.1,-1.4,-21.9,39.0*,-3.7,-2.4,
O=C1NCCN(CC2CCN(CCc3ccccc3)CC2)C1=O,4.3,nt,nt,nt,nt,-0.6,nt,nt,
SMILES,GDH-TPI counter-1,RecA splice inh,Mtb UGM inh,Rv3671c inh,Mtb bLac sens,Mtb FBA inh,Mtb FBA confirm,GDH-TPI counter-2,others
COCCCn1c(C(=O)NCCC2=CCCCC2)cc2c(=O)n3ccccc3nc21,2.4,-0.1,-1.4,10.1,9.5,47.2*,47.5*,35.7*,
c1ccc(CNc2c(-c3cccc(SC4CCCCC4)c3)nc3ccccn23)cc1,15.6,nt,2.0,5.4,7.6,46.5*,99.9*,65.1*,
CCCNC(=O)C1(C)CCCN(Cc2cc(-c3ccccc3)n(C)n2)C1 (stereo not given),0.0,nt,nt,nt,nt,-0.6,nt,nt,
CN(C)C1(CNCC(O)c2ccccc2)CCCCC1 (stereo not given),9.7,-1.9,0.9,9.5,-4.8,30.0*,120.7*,106.3*,
NS(=O)(=O)c1ccc(CCNC(=S)NC(=O)c2ccccc2Br)cc1,0.0,nt,-1.3,-8.4,-4.6,-1.6,nt,nt,
CN(C)c1ccc(-c2ccnc3c2CC(C)(C(=O)NCCC(F)(F)F)O3)cc1 (stereo not given),23.9,nt,nt,nt,nt,36.5*,97.2*,63.8*,
CCN(C(=O)COC(=O)CCCN1C(=O)c2cccc3cccc(c23)C1=O)C1CCS(=O)(=O)C1 (stereo not given),17.4,0.4,-0.8,9.5,-1.2,32.8*,+,+,
Cc1[nH]n(-c2ncc(-c3ccccc3)s2)c(=O)c1C(c1ccc(Cl)cc1)C(C#N)C#N (stereo not given),5.6,8.9,-1.1,9.6,2.1,-4.9,nt,nt,
Fc1ccccc1/C=N/n1cc(-c2ccccc2)[nH]c1=S,-2.0,1.6,-1.3,1.8,-4.3,51.0*,136.7*,127.2*,
Cc1cccc(NC(=S)NC(NC(=O)c2ccco2)C(Cl)(Cl)Cl)c1 (stereo not given),16.6,5.5,-1.6,-3.1,-8.6,73.9*,89.1*,95.2*,
Cc1cc(OCC(=O)NCCCN2CCOCC2)c2c(C)c(C)c(=O)oc2c1,10.3,-0.7,-0.8,3.6,1.5,86.1*,129.3*,144.2*,
Cc1ccc(S(=O)(=O)Oc2ccc(C3C4=C(CCCC4=O)N(CCC(=O)O)C4=C3C(=O)CCC4)cc2Cl)cc1,-1.4,i,-0.7,-8.5,-0.3,109.8*,-2.3,-6.7,
Cc1c(OCC(=O)NCc2ccccn2)ccc2c3c(c(=O)oc12)CCCC3,6.5,-3.1,0.8,8.4,99.1,2.5,nt,nt,
CCOC(=O)c1[nH]c2cc(OC)c(OC)cc2c1NC(=O)C(C)N1CCN(Cc2ccccc2)CC1 (stereo not given),14.2,-1.2,0.6,5.2,-4.2,47.2*,+,+,
Nc1cc(=O)[nH]c(SCC(=O)Nc2ccc(Oc3ccccc3)cc2)n1,-6.9,-1.9,0.1,-19.2,44.1,0.9,nt,nt,
COc1cccc2c1C(=O)c1c(O)c3c(c(O)c1C2=O)C[C@@](O)(C(C)=O)C[C@@H]3O[C@H]1C[C@H](N)[C@H](O)[C@H](C)O1,14.0,nt,nt,nt,nt,-6.1,nt,nt,

# Compound activity as filed in PubChem.
